PubChem BioAssay (NCATS)
A number with no mark means an inactive call. Inconclusive results are not listed. Activity calls are given as the source filed them. Unless noted, the call rests on the fitted dose curve; in most records, active means well fitted curve in either direction with a large enough effect (not every such curve was filed as active); inconclusive means small, poorly fitted or top-dose-only effect, or another doubt; inactive means flat fitted curve, though single readings scatter.

Experiments:
[1] = AP1 Signaling Pathway (AID 357); conditions: ME-180 AP-1-bla reporter, EGF-induced, beta-lactamase ratio, 5 h; at 17.2 µM (top of the series) unless noted;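 further: ME-180 reporter cells stimulated with EGF at its EC50 level; on the % scale 0 is the no-effect control and ±100 the full control effect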
Procedure, shortened: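 AP-1-bla ME-180 cells, Opti-MEM + 0.5% dialyzed FBS, plated overnight 37 °C. Cpd titration + EC50 EGF, 5 h 37 °C. CCF4 2.5 h RT; ex 405, em 460/530 ratio → %activity, AC50.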

[2] = NFAT Signaling Pathway (AID 444); conditions: Jurkat NFAT-bla M1, carbachol, beta-lactamase ratio, 5 h; at 17.2 µM (top of the series) unless noted;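 further: carbachol stimulus at about its EC50 of 1 µM final; on the % scale 0 is the no-effect control and ±100 the full control effect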
Procedure, shortened: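 Jurkat cells carrying an NFAT-driven β-lactamase reporter and co-transfected muscarinic M1 receptor were treated with compound plus carbachol (1 uM final, an EC50 level) for 5 h at 37 °C. CCF4 loading followed for 1 h at RT; 460/530 nm ratio gave %activity.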

[3] = Stat Signaling Pathway (AID 446); conditions: ME-180 (cervical carcinoma) SIE beta-lactamase reporter, IL-6 stimulated, 5 h; at 17.2 µM (top of the series) unless noted;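 further: ME-180 cervical cancer cells given 40 pM IL-6 alongside compound; SIE-controlled beta-lactamase reporter measured as 460/530 nm FRET emission ratio; on the % scale 0 is the no-effect control and ±100 the full control effect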
Procedure, shortened: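 IL-6/STAT signaling read in ME-180 cells via an SIE beta-lactamase reporter. Stimulus was 40 pM IL-6 (its AC50) for 5 hrs, so both activation and inhibition register.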

[4] = target: Glucocorticoid receptor (Homo sapiens) (UniProt P04150); assay: GR-GFP Redistribution (AID 450;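 active means compounds whose dose series gives a full or clear partial fitted curve of increased nuclear translocation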; further: potency means the concentration at half of the fitted maximal effect)
Sequence of Glucocorticoid receptor (Homo sapiens) (P04150 whole entry, looked up): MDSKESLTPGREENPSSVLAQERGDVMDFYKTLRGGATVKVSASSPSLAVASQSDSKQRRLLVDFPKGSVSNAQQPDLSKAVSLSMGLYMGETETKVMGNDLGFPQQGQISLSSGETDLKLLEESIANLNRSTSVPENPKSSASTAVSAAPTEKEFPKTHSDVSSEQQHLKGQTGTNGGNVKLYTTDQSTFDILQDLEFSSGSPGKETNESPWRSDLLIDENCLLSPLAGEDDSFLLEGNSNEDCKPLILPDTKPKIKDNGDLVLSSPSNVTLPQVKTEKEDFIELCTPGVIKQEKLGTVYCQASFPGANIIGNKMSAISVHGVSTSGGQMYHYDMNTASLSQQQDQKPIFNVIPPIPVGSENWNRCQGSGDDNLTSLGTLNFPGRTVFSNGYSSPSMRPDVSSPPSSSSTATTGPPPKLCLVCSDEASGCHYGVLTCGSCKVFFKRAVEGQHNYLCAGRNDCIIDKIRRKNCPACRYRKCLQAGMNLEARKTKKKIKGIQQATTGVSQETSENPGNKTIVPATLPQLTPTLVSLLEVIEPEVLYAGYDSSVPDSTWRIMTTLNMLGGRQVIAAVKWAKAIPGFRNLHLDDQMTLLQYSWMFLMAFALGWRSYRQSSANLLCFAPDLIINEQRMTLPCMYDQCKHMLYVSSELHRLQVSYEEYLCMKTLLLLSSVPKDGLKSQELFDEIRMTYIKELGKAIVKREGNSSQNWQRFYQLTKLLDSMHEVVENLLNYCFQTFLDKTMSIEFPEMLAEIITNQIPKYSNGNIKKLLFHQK

Structure (SMILES) | activity change, negative = inhibition [1] | activity change, negative = inhibition [2] | activity, negative = inhibition [3] | Potency [4]
Clc1ccc2[nH]c3c(NCCCN4CCOCC4)ncnc3c2c1 | 17% | -2.05% | -2.1% | > 20.6 µM
CCCOc1ccc(C2/C(=C(/O)c3ccccc3)C(=O)C(=O)N2CCCN(C)C)cc1OC (centres undefined) | 13.7% | 3.58% | 10.3% | > 20.6 µM
C/C(=N\O)C1(C)N(O)C(C)(C)C(c2ccco2)=[N+]1[O-] (centres undefined) | 5.37% | 9.27% | 1.33% | > 20.6 µM
O=c1oc2c(CN3CCCCC3)c(O)ccc2c2c1CCCCC2 | 2.02% | -25.5% | 9.48% | > 20.6 µM
CCOC(=O)c1[nH]c2ccccc2c1NC(=O)CCN1CCN(C(=O)OCC)CC1 | -2.19% | 1.86% | -0.665% | > 20.6 µM
O=C(Oc1ccccc1N1C(=O)CCC1=O)c1ccco1 | 11.4% | 8.69% | 1.19% | > 20.6 µM
CCn1c(SC(C)C(=O)O)nc2sc3c(c2c1=O)CCC3 (centres undefined) | 2.76% | 17.5% | -5.33% | > 20.6 µM
COc1cccc(/C(O)=C2/C(=O)C(=O)N(CCN(C)C)C2c2ccc(Br)cc2)c1 (centres undefined) | -1.11% | 20.3% | 0.896% | > 20.6 µM
CCCc1nc2n[nH]c(N)c2c2c1CCCC2 | 6.52% | -0.387% | 12.6% | > 20.6 µM
Cn1ncc2c(Nc3ccccc3Br)ncnc21 | 5.55% | 17% | -3.41% | > 20.6 µM
S=c1[nH]nc(-c2ccco2)n1C1CCCCC1 | -7.16% | 12.4% | 1.34% | > 20.6 µM
CCc1cc2c(=O)c(-c3cscn3)coc2cc1O | -3.15% | -8.09% | -14.6% | > 20.6 µM
CSc1nnc(N(CCC#N)CCC#N)s1 | 2.14% | 21.3% | 2.15% | > 20.6 µM
Cc1[nH]c2ccc(F)cc2c(=O)c1SC(F)(F)C(F)C(F)(F)F (centres undefined) | -31.7% | 10.1% | -1.13% | > 20.6 µM
CCOC(=O)Cc1[nH]nc2c1C(c1cc(OC)ccc1OC)C(C#N)=C(N)O2 (centres undefined) | -11.5% | -0.329% | -9.93% | > 20.6 µM
CCCCSc1nc(O)c(C2OC(=O)c3c2ccc(OC)c3OC)c(=O)n1C (centres undefined) | -4.1% | 1.82% | -7.44% | > 20.6 µM
O=C(O)CN(c1ccccc1)C1SC(=O)NC1=O (centres undefined) | 3.92% | 20.4% | 10.5% | > 20.6 µM
CN(C)c1nc(OCCOC(=O)Nc2ccc(Cl)cc2Cl)nc(N(C)C)n1 | -3.73% | -3.72% | -7.35% | > 20.6 µM
CC1(C)CC(N(Cc2ccco2)C(=O)Cc2ccccc2)CCO1 (centres undefined) | -1.99% | -3.12% | 9.62% | > 20.6 µM
CC1(C)Cc2c(sc3nc4n(c(=O)c23)CCC4)CO1 | -2.8% | 2.28% | -2.43% | > 20.6 µM
Oc1ccc2ccccc2c1/C=N/n1cnnc1 | -5.14% | 6.11% | -0.766% | > 20.6 µM
FC(F)(F)c1cccc(-n2cccc2/C=N/n2cnnc2)c1 | 8.38% | -0.658% | 10.7% | > 20.6 µM
N#Cc1cccc(-n2c(-c3ccccc3)nnc2-c2ccccc2)c1C#N | 4.78% | 5.67% | 0.928% | > 20.6 µM
CCOc1cccc(-c2nnc3sc(COc4ccccc4)nn23)c1 | -3.24% | 9.41% | -10.6% | > 20.6 µM
CCC(NC(=O)Nc1nccs1)(C(F)(F)F)C(F)(F)F | -2.44% | -12.7% | -6.36% | > 20.6 µM
O=S1(=O)C[C@@H](N2CCOCC2)[C@H](N2CCOCC2)C1 | -10.3% | 6.36% | -4.63% | > 20.6 µM

Structure (SMILES) | activity change, negative = inhibition [1] | activity change, negative = inhibition [2] | activity, negative = inhibition [3] | Potency [4]
COC(=O)C1=C(C)N=C2SC(C)C(=O)N2C1/C=C/c1ccccc1OC (centres undefined) | 2.3% | -16.8% | -6.43% | > 20.6 µM
CCOC(=O)c1ccccc1OCc1cc(/C=N/n2cncn2)ccc1OC | -21.7% | 8.94% | -6.04% | > 20.6 µM
COC(=O)/C=c1/s/c(=C(\C#N)C(=O)NCc2ccco2)n(-c2ccccc2)c1=O | -2.83% | -25.7% | 5.13% | > 20.6 µM
Cn1c(O)c(C=Nc2ccc(Cc3ccncc3)cc2)c(=O)n(C)c1=O | -2.77% | -10.1% | -1.74% | > 20.6 µM
CN1C(=O)NC(NC(=O)c2ccco2)(C(F)(F)F)C1=O (centres undefined) | 3.54% | 4.93% | 9.87% | > 20.6 µM
CN(C)CCCOC(=O)C1c2ccccc2Oc2ccccc21 | 9.34% | -63.3% (active) | -0.433% | > 20.6 µM
COC(=O)c1cc(Br)c(=O)n(-c2cc(C)on2)c1 | 8.72% | 12.9% | 7.11% | > 20.6 µM
CSc1nnc(C)c(=O)[nH]1 | -4.3% | -8.38% | 14.8% | > 20.6 µM
CC(=O)C1=C(NC(=O)c2ccccc2F)C[C@@H]2[C@H]1C2(C)C | -3.24% | -24.2% | 18.8% | > 20.6 µM
COc1ccc(-c2nc3n(n2)C(=O)CC(c2ccco2)S3)cc1 (centres undefined) | -9.14% | 0.813% | -11.3% | > 20.6 µM
O=C1CCC(=O)N1c1nc2nc(-c3ccccc3)cc(-c3ccccc3)n2n1 | -12.9% | 6.64% | -1.33% | > 20.6 µM
COc1ccc(/C=N/n2cncn2)cc1COc1ccc(NC(C)=O)cc1 | -1.63% | 2.89% | -3.18% | > 20.6 µM
CCn1cc(C(=O)NCC2CCCO2)c(=O)c2cc(F)c(N3CCN(C)CC3)cc21 (centres undefined) | -11.4% | -20.1% | -0.513% | > 20.6 µM
CCOC(=O)CCNc1n[nH]c(=O)[nH]c1=O | 7.71% | 7.29% | -2.32% | > 20.6 µM
O/N=C(\c1ccc2c(c1)OCCO2)C1CCCCC1 | -6.69% | -7.17% | -14% | > 20.6 µM
Nc1nnnn1/N=C/c1cccc(Oc2ccccc2)c1 | -4.47% | -18.6% | 10.9% | > 20.6 µM
CCC(NC(=O)Nc1nnc(C(F)(F)F)s1)(C(F)(F)F)C(F)(F)F | 18.4% | -115% (active) | -38.4% | > 20.6 µM
Cc1ccc(C2/C(=C(/O)c3ccc(OC(C)C)cc3)C(=O)C(=O)N2CCN2CCOCC2)cc1 (centres undefined) | 0.482% | 10.1% | -12.8% | > 20.6 µM
CCOC(=O)c1[nH]c2cc3c(cc2c1NC(=O)CN1CC(C)CC(C)C1)OCO3 (centres undefined) | -14.1% | -21% | -2.27% | > 20.6 µM
CC1(C)CC(=O)C(C2=NC(C)(C)Cc3ccccc32)=C(O)C1 | 2.44% | 2.48% | 0.129% | > 20.6 µM
CCOC(=O)c1c(C)n(C)c2ccc(OC)c(NC(=O)CN3CCC4(CC3)OCCO4)c12 | -3.92% | 1.31% | 3.03% | > 20.6 µM
CC(=O)/C=C(\C)NCCNc1c(F)c(F)c(CO)c(F)c1F | -4.08% | 1.05% | -2.87% | > 20.6 µM
CCc1cc(=O)oc2cc(C)c(CN3CCCC3)c(O)c12 | -8.92% | -9.64% | -10.7% | > 20.6 µM
CC1(C)CC(=O)C2=C(C1)N(CC1CCCO1)C(=O)C2(O)C(F)(F)F (centres undefined) | 4.53% | 0.206% | 5.45% | > 20.6 µM
O=C(COc1ccc(F)cc1)OCCN1CCOCC1 | -4.17% | -0.67% | 11.3% | > 20.6 µM
